The subject of assay [1] is Plasmodium falciparum Sir2 (PF13_0152, Sir2A). Put plainly: Plasmodium falciparum Sir2A binding compounds – biochemical, small-molecule microarray, 635 nm fluorescence, primary screen (AID 1098).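 Further: score merges spot fluorescence intensity with its signal-to-noise ratio.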 To be noted: fluorescence 635 nm, higher = more signal.
Assay [2] is described as follows: probe aDKK1 binding to arrayed compounds – biochemical, biotinylated probe, 635/667 nm fluorescence, primary screen (AID 1099).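 Further: score merges 667nm spot fluorescence with signal to noise across triplicate slides.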 Particulars: small-molecule microarray, higher = more signal.
Assay [3] is described as follows: probe aCHRDL2 binding to arrayed compounds – biochemical, biotinylated probe, 635/667 nm fluorescence, primary screen (AID 1100). To be noted: small-molecule microarray, higher = more signal.
The nature of assay [4]: change in splice reporter luminescence, either direction, cell-based, HEK293, spliceosome inhibition project, primary screen (AID 1101).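 Further: HEK293 cells carrying a splicing-competent luciferase reporter gene; test concentration not given here.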 Particulars: HEK293 splicing luciferase reporter, 24 h, higher = more signal, called active from +8 up or from −8 down. In general terms: In a reporter assay the amount or activity of a reporter protein is the signal.
The target of assay [5] is Fibroblast growth factor 10 (Homo sapiens) (UniProt O15520). Put plainly: compounds binding fibroblast growth factor 10 – biochemical, small-molecule microarray, 635 nm fluorescence, primary screen (AID 1102). Particulars: FGF10 binding, fluorescence 635 nm, higher = more signal.
In assay [6] the test system is glycogen synthase kinase-3 (GSK3A per assay name; protocol says GSK3B). Nature of the assay: compounds binding glycogen synthase kinase-3 – biochemical, small-molecule microarray, 635 nm fluorescence, GSK3A, primary screen (AID 1103). Further: the record names both GSK3A and GSK3B. Particulars: fluorescence 635 nm, higher = more signal.
Assay [7] deals with Epidermal growth factor receptor (Homo sapiens) (UniProt P00533). Put plainly: compounds binding epidermal growth factor receptor – biochemical, small-molecule microarray, 635 nm fluorescence, primary screen (AID 1104).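 Further: score merges 667 nm emission intensity with spot signal to noise over triplicate slides.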 Particulars: EGFR binding, higher = more signal.
Assay [8] concerns the target Follistatin-related protein 3 (Homo sapiens) (UniProt O95633). Put plainly: compounds binding follistatin-related protein 3 – biochemical, small-molecule microarray, 635 nm fluorescence, primary screen (AID 1105).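 Further: score merges emission near 667 nm and signal to noise per printed spot across three slides.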 Particulars: FSTL3 binding, higher = more signal.
For assay [9], the target named is Dickkopf-related protein 1 (Homo sapiens) (UniProt O94907). Put plainly: small molecules binding DKK1 protein – biochemical, small-molecule microarray, 635 nm fluorescence scan, primary screen (AID 1106).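 Further: score merges emission near 667 nm with signal to noise over three replicate slides.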 Particulars: higher = more signal.
Assay [10] concerns Inhibin beta A chain (activin A). Put plainly: small molecules binding activin A – biochemical, small-molecule microarray, 635 nm fluorescence scan, primary screen (AID 1107).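 Further: mouse activin A protein probed at 4.33 µg/mL on printed slides; score merges bound-protein fluorescence near 667 nm with spot signal-to-noise.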 Particulars: INHBA, higher = more signal.
Assay [11] has as its system Human papillomavirus type 1a protein E7 (residues 44-93). Nature of the assay: small molecules binding HPV E7 44-93 – biochemical, small-molecule microarray, residues 44-93, 635 nm fluorescence, primary screen (AID 1108).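 Further: E7 fragment applied at 1 µg/mL in TBST for 1 h at 4 C; score combines spot fluorescence with its signal to noise ratio.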 To be noted: fluorescence 635 nm, higher = more signal.
The nature of assay [12]: hepatitis C replication reporter changes, two-sided – Huh7 cells, luciferase reporter, HCV replication inhibitor project, primary screen (AID 1109).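 Further: huh7 hepatoma cells harbouring a luciferase neomycin HCV replicon reporter; luciferase luminescence as measure of HCV replicon replication; test concentration not given here.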 To be noted: Huh7 HCV replicon luciferase reporter, 48 h; higher = more signal.
In assay [13] the target is Left-right determination factor 2 (Homo sapiens) (UniProt O00292). Nature of the assay: small molecules binding LEFTY2 protein – biochemical, small-molecule microarray, 635 nm fluorescence scan, primary screen (AID 1110). To be noted: higher = more signal.
The target in assay [14] is Calmodulin-1 (Homo sapiens) (UniProt P0DP23). Nature of the assay: small molecules binding calmodulin-1 with EGTA – biochemical, small-molecule microarray, Cy5-labelled CALM1, profiling panel (AID 1111).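 Further: labelled calmodulin applied in Tris saline Tween buffer holding calcium plus EGTA and DTT.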 To be noted: Cy5-CALM1 binding fluorescence, higher = more signal.
The target is the same in assay [15]. Put plainly: small molecules binding Ca-loaded calmodulin-1 – biochemical, small-molecule microarray, Cy5-labelled CALM1, plus calcium, artefact control for SMM control-protein annotation, profiling panel (AID 1112).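 Further: score merges spot fluorescence with signal to noise from triplicate slides.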 To be noted: Cy5-CALM1 binding fluorescence, higher = more signal.
A short description of assay [16]: probe aWnt5a binding to arrayed compounds – biochemical, biotinylated probe, 635/667 nm fluorescence, primary screen (AID 1113).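 Further: score merges 667 nm fluorescence intensity with signal-to-noise per printed feature.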 Particulars: small-molecule microarray, higher = more signal.
The nature of assay [17]: probe aShh binding to arrayed compounds – biochemical, biotinylated probe, 635/667 nm fluorescence, primary screen (AID 1114).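 Further: probe is biotin-labelled aShh protein from a stem cell growth factor screen; measures binding of labelled protein to compounds printed on the slide; score merges feature fluorescence at 667 nm with signal-to-noise.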 Particulars: small-molecule microarray, higher = more signal.
Assay [18] is described as follows: probe aNog binding to arrayed compounds – biochemical, biotinylated probe, 635/667 nm fluorescence, primary screen (AID 1115).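 Further: probe is biotinylated aNog protein used at 0.15 µg/mL for 1 h at 4 C; z-score combines 667 nm fluorescence of each spot with its signal to noise.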 To be noted: small-molecule microarray, higher = more signal.
Assay [19] addresses Torsin-1A-interacting protein 1 (Homo sapiens) (UniProt Q5JTV8). Put plainly: compound microarray binding of lysate hLAP1 – cell lysate, small-molecule microarray, COS7 lysate, 635/667 nm fluorescence, primary screen (AID 1116). Particulars: 635 nm fluorescence, higher = more signal.
The target in assay [20] is Alpha-bungarotoxin (Bungarus multicinctus) (UniProt P60615). Nature of the assay: compounds binding labelled alpha-BTX control protein – biochemical, small-molecule microarray, Alexa647 label, 635/667 nm fluorescence, artefact control for SMM control protein annotation, profiling panel (AID 1117). Particulars: alpha-BTX-A647 binding fluorescence, higher = more signal.

SMILES strings stand for the structures. Calls of active or inactive are those of the source.

Chain of Torsin-1A-interacting protein 1 (Homo sapiens) (Q5JTV8 whole entry, looked up): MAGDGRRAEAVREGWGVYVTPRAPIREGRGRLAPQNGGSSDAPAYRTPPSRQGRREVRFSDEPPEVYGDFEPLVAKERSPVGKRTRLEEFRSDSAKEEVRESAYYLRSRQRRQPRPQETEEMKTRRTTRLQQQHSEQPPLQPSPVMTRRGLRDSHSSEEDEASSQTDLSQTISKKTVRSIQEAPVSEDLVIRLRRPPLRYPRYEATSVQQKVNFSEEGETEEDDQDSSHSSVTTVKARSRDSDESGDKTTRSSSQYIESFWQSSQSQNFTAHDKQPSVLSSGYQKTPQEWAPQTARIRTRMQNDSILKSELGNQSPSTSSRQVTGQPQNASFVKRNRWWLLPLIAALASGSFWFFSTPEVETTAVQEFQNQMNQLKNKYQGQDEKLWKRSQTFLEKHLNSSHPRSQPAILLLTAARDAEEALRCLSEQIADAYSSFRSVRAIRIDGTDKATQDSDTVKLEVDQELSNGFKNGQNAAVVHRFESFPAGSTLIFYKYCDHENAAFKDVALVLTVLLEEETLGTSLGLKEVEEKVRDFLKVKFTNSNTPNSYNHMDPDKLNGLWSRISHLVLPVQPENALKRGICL
Chain of Epidermal growth factor receptor (Homo sapiens) (P00533 whole entry, looked up): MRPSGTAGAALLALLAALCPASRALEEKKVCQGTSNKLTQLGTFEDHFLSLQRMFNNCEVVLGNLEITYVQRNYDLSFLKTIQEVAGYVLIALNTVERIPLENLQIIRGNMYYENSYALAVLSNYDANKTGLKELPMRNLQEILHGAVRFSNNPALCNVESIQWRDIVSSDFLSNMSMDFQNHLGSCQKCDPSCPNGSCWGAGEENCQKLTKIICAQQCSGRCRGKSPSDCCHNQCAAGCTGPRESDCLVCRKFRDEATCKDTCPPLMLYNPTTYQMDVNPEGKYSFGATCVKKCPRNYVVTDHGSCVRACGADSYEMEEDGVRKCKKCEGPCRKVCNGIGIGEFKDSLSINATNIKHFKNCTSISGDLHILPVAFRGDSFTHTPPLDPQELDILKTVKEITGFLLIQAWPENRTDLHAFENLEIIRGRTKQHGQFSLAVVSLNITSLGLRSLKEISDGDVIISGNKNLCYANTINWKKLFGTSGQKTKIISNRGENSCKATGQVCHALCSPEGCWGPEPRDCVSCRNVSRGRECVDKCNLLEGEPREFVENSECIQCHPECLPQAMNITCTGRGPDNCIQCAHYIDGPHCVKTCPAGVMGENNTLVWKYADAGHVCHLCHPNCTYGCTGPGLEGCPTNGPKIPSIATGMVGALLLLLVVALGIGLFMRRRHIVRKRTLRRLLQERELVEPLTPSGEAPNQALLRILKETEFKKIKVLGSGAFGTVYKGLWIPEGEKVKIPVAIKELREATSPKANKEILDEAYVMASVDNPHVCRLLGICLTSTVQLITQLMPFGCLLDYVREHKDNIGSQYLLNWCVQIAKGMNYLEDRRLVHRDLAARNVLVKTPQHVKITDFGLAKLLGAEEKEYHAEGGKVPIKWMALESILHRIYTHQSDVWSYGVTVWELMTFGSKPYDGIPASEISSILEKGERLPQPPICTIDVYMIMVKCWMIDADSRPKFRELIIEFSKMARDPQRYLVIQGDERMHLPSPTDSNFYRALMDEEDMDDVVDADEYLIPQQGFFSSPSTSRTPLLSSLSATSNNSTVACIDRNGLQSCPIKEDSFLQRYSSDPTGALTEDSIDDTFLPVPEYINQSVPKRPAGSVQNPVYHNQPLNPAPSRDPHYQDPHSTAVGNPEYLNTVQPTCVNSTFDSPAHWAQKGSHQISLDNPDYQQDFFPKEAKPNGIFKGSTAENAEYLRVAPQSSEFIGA
Chain of Alpha-bungarotoxin (Bungarus multicinctus) (P60615 whole entry, looked up): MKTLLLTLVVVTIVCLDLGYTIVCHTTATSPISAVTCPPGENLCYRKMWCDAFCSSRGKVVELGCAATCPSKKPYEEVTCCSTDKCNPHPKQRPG
Chain of Left-right determination factor 2 (Homo sapiens) (O00292 whole entry, looked up): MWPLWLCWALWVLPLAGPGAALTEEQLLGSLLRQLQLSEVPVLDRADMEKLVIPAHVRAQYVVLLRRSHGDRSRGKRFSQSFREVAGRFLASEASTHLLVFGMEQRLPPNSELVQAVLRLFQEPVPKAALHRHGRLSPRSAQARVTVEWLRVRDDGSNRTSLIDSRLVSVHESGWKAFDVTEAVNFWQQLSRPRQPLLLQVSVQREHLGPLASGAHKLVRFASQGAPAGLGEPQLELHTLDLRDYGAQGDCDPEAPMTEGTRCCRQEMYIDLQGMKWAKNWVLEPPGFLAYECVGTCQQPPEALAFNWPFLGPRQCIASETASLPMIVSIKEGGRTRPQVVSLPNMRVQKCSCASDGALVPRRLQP
Chain of Dickkopf-related protein 1 (Homo sapiens) (O94907 whole entry, looked up): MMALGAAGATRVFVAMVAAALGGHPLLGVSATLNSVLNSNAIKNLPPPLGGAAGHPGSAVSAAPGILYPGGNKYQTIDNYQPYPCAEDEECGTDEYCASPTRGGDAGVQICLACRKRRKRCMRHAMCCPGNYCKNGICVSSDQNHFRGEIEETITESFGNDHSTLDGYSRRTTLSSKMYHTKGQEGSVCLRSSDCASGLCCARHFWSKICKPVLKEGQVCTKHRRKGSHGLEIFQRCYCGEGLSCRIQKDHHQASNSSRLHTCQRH
Chain of Fibroblast growth factor 10 (Homo sapiens) (O15520 whole entry, looked up): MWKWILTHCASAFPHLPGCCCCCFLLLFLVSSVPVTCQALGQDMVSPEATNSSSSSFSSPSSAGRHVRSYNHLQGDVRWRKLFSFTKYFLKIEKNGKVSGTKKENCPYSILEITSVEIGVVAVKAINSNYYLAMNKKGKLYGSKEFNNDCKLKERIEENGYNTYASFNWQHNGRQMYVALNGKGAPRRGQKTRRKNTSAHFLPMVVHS
Chain of Follistatin-related protein 3 (Homo sapiens) (O95633 whole entry, looked up): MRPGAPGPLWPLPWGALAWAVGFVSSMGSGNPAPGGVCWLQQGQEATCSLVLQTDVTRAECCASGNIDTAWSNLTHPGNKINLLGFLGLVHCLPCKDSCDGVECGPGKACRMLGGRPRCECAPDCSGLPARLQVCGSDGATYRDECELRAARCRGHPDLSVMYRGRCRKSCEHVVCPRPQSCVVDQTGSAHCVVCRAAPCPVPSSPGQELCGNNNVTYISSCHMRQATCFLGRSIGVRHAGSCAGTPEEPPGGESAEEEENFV

With `C=C[C@@H](OC)[C@H](OC(=O)Nc1ccc(SC)cc1)c1ccc(OCCO)cc1`, the composite z-score in assay [1] turned out to be 1.4; in assay [2], 0.0622; in [3], 0.527; in assay [5], 0.887; in [6] it was 0.64; in assay [7], 0.419. Further, the composite z-score is 0.839 in assay [8]; 0.444 in [9]; 0.0469 in assay [10]; 1.44 in assay [11]; 0.0128 in [13]; 0.469 in assay [14]. Moreover, the composite z-score in [15] was -0.0827; in assay [16], -0.0735; in [17] it was 0.0639; in assay [18], 0.36; in assay [19], 1.03; in [20] it was 1.36. For the same molecule, the z-score in assay [4] is 1.46 (inactive); in assay [12], 0.462.
`C=CCC(OC(C)=O)[C@@H]1[C@@H](N(Cc2cccc3ccccc23)C(=O)Cc2ccc(F)cc2)c2cc(OCCCO)ccc2N1C(=O)c1ccc(-c2ccccc2)cc1` (stereo not given in full): the composite z-score in assay [1] was -0.171; in [2], 0.592; in assay [3] it was 0.976; in [5], -0.219; in assay [6], -0.502; in assay [7], -0.304. For the same molecule, the composite z-score in assay [8] was 0.047; in assay [9] it was -0.506; in assay [10], 1.45; in assay [11], -0.658; in [13] it was -0.197; in assay [14] it was -0.573. Further, the composite z-score is 0.992 in assay [15]; -0.236 in assay [16]; -0.0035 in assay [17]; 0.0812 in assay [18]; 0.171 in assay [19]; -0.395 in assay [20]. Moreover, the z-score is -0.312 (inactive) in [4] and -1.09 in [12].
With `C=C(COC)/C(=C/C[C@H](OC(C)=O)c1cccc(OCCO)c1)c1cnc2ccccc2c1`, the composite z-score in [1] is 1.38; in assay [2], -0.0559; in assay [3] it was 0.0794; in [5], 1.51; in [6] it was 0.965; in assay [7], 0.771. For the same molecule, the composite z-score in assay [8] is 1.58; in assay [9], 0.83; in assay [10] it was 1.75; in [11], 1.4; in assay [13], 0.536; in [14] it was -0.0062. The composite z-score was -0.892 in assay [15]; -0.0512 in assay [16]; -0.147 in assay [17]; 0.353 in assay [18]; 0.416 in assay [19]; 2.04 in assay [20]. The z-score is 0.344 (inactive) in assay [4] and -1.7 in [12].
Turning to `COc1ccc([Si](C)(C)[C@@H]2[C@@H](CCn3cc([C@H](O)c4ccccc4)nn3)O[C@]3(C(=O)N(Cc4cccc(N5C(=O)c6cccc7cccc5c67)c4)c4ccccc43)[C@H]2C)cc1`, the composite z-score was -0.225 in assay [1]; -0.0463 in assay [2]; 0.575 in assay [3]; -0.365 in [5]; -0.83 in assay [6]; -1.32 in assay [7]. Moreover, the composite z-score in assay [8] is -0.607; in [9] it was -1.02; in assay [10], -0.317; in assay [11], 1.04; in assay [13], -1.54; in assay [14], 0.114. The composite z-score in [15] is 0.364; in assay [16], -0.232; in assay [17], -0.221; in assay [18] it was 0.262; in [19], -0.364; in assay [20] it was 0.0544. Further, the figures for the z-score in assay [4] and in assay [12] were 1.41 (inactive) and -2.89, respectively.
With `COC(=O)[C@@]1(Cc2ccc(OC)cc2)[C@H]2c3cc(C(=O)N4CCCC4)n(Cc4ccc(OC(F)(F)F)cc4)c3C[C@H]2CN1C(=O)c1ccccc1`, the composite z-score in assay [1] was 0.858; in [2], 1.15; in [3] it was 1.1; in assay [5] it was 0.717; in [6] it was -0.5; in assay [7] it was -0.0407. Besides, the composite z-score in assay [8] is 0.598; in assay [9], -0.414; in assay [10] it was 0.891; in assay [11], -0.0023; in assay [13], -0.251; in assay [14], 1.72. The composite z-score was 1.13 in assay [15]; 0.402 in assay [16]; 0.358 in assay [17]; 1.65 in assay [18]; -0.401 in assay [19]; 1.25 in [20]. For the same molecule, the z-score in assay [4] is -0.886 (inactive); in [12], -2.48.
